# Test results: PubChem BioAssay (NCATS)
# Records with an inconclusive call do not appear. A call without a number means that no potency is given here. Active and inactive are the calls of the source. The call rests on the fitted dose curve; in most records, active means well fitted inhibition curve with a large enough effect; inconclusive means small, poorly fitted or top-dose-only effect; inactive means no such curve, though single readings can be large or run the other way.
# Tested on: not listed separately
# Assay: qHTS to identify inhibitors of the type 1 interferon - major histocompatibility complex class I in skeletal muscle: primary screen against the NCATS Mechanism Interrogation Plate v5.0 (MIPE) Libary (AID 1347411); further: nearly all actives have a fitted effect of over 65% in size
# Conditions: iHSKM cells + IFN-b, HiBiT-tagged MHC-I luminescence, 24 h; series mostly up to 45.8 µM
# Method in brief: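 Luminescence from CRISPR HiBit-tagged endogenous HLA-B in human myoblasts reported MHC class I level after 24 h of IFN-beta (4 ng/ml) plus compound. Compounds ran as 11-point 1:3 series, top 46 uM final.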
row,Structure (SMILES),Potency
1,O=C(O)c1ccc(-c2c[nH]c3ncc(-c4ccccc4)cc23)cc1C1CCCC1,inactive
2,Cc1ccc(/C=N/NC(=O)c2ccccc2Oc2ccccc2)o1,inactive
3,CS(=O)(=O)N(Cc1ccco1)CC(O)Cn1c2ccccc2c2ccccc21 (stereo unspecified),inactive

# Biological target: Protein phosphatase 1D (Homo sapiens) (UniProt O15297)
# Assay: RapidFire Mass Spectrometry qHTS Assay for Modulators of WT P53-Induced Phosphatase 1 (WIP1) (AID 1347424);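 further: amount of dephosphorylated VEPPL-S-QETFS peptide product formed by WIP1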
# Conditions: WIP1 dephosphorylation of phosphopeptide, RapidFire MS; series mostly up to 63 µM
# Method in brief: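 Mass-spectrometric measurement of dephosphorylated peptide after a 5 min room-temperature reaction of 10 nM WIP1 with 2 uM phosphopeptide, following 1 h compound preincubation in 30 mM MgCl2 buffer.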
# Chain of Protein phosphatase 1D (Homo sapiens) (O15297 whole entry, looked up): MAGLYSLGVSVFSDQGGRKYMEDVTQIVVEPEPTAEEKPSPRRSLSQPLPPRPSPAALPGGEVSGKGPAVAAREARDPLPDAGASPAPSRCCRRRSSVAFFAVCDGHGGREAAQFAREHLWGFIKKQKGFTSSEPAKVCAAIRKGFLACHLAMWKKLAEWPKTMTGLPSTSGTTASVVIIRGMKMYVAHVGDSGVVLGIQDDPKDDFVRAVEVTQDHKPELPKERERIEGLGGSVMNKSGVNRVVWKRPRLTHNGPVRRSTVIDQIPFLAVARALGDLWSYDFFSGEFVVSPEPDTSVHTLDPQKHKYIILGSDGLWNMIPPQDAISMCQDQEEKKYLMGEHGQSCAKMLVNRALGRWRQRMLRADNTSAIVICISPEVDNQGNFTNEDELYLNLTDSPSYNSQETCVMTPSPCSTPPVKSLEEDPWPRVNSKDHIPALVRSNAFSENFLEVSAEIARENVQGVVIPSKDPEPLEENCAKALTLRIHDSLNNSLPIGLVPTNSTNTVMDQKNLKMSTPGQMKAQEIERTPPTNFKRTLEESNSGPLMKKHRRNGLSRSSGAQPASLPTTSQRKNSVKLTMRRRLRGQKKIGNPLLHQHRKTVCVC
row,Structure (SMILES),outcome
1,CC(C)OC(=O)C(C)(C)Oc1ccc(C(=O)c2ccc(Cl)cc2)cc1,inactive
2,O=c1[nH]cnc2c1ncn2[C@H]1CC[C@@H](CO)O1,inactive
3,CC(=O)Oc1cc2c(s1)CCN(C(C(=O)C1CC1)c1ccccc1F)C2 (stereo unspecified),inactive
